PRMT1 FP inh: blocks human protein arginine methyltransferase 1. recombinant PRMT1, activity-based probe fluorescence polarization. 370,000 tested, 1.3% active. inhibition, % at 2.79 µM. AID 652257. Q99873;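 active = inhibition above about 21% made by adding two undisclosed values, limit read from the data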
LANA-H2B inh: blocks KSHV LANA binding to histone H2A/H2B. 320,000 tested, 0.6% active. AID 2629. inhibition, % (concentration not given with the values). cell-free LANA-H2A/H2B peptide, fluorescence polarization. Q9QR71; in the data active = inhibition mostly above about 10%, no sharp cut-off; inactive = mostly below about 6.7%
ABHD5 PLIN5 PPI: blocks binding of human ABHD5 to perilipin-5 | Split G. princeps luciferase complementation, luminescence, 4 h | inhibition, % at 4 µM | 360,000 tested, 0.78% active | AID 602281;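 active = inhibition above the mean inhibition across every tested compound plus 3 SD, cut at about 22% in these data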;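 also: 0% = DMSO only wells and the 100% control is not disclosed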
ALR inh: inhibitors of human sulfhydryl oxidase ALR | P55789 | purified ALR, DTT oxidation, H2O2 HRP-luminol luminescence | inhibition, % (test concentration not listed) | 290,000 tested, 3.8% active | AID 485317;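 active = mean replicate inhibition above about 79%, with every replicate also reaching it, limit read from the data; inconclusive = only one of the two criteria met; inactive = mean below limit and not every replicate reaching it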
Target sequence (P55789 whole entry, looked up): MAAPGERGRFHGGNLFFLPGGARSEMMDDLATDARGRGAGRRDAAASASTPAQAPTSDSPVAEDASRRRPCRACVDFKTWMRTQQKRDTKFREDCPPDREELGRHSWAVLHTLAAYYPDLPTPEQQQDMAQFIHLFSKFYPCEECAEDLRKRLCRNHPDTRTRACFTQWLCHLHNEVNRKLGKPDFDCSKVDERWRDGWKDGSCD
Rtt109 HAT inh: C. albicans Rtt109 histone acetyltransferase inhibition. Q5AAJ8. purified Rtt109/Vps75, ThioGlo CoA-SH fluorescence, 4 h. inhibition, % at 34.9 µM. AID 540336. 330,000 tested, 0.16% active;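 active = inhibition of at least 50% in every replicate; inconclusive = best replicate reaches 50% inhibition but some replicates fall short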
Target sequence (Q5AAJ8 whole entry, looked up): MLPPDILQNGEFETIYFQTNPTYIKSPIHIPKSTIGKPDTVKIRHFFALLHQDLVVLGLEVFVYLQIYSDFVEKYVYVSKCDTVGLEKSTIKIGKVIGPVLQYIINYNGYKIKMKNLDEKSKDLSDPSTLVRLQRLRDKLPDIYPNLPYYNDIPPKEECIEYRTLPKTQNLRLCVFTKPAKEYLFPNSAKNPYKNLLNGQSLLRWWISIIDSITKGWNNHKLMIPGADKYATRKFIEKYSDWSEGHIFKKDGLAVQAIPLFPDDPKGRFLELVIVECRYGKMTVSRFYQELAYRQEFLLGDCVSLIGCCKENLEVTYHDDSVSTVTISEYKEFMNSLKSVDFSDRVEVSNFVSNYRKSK
rCAG RNA binder: molecules binding r(CAG) RNA repeats; r(CAG) RNA repeat, TO-PRO-1 dye displacement fluorescence; 370,000 tested, 1.3% active; inhibition, % at 3 µM;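 active = inhibition above the plate cutoff, the mean of all test compounds on that plate plus 3 SD, cut at about 35% in these data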;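 also: 0% = DMSO alone and 100% = 100 µM mitoxantrone as full dye displacement; higher means more dye released from RNA so lower well fluorescence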
Active calls of the source: *; ? = inconclusive; nt = not tested or not shown. In the library only some 5.9% were active in any assay of this set; here they are far more common.

SMILES | PRMT1 FP inh | LANA-H2B inh | ABHD5 PLIN5 PPI | ALR inh | Rtt109 HAT inh | rCAG RNA binder
CC1(C)CC2(C)OC2C2(C1)N=NC(=Nc1ccccc1)O2 (centres undefined) | nt | nt | -1 | nt | nt | nt
CN1c2cccc3cccc(c23)N(C)C1c1cccs1 | 9 | 1 | -9 | 90* | 7 | -1
CCN(CC)c1cccc(OC2=NS(=O)(=O)c3ccccc32)c1 | 5 | -3 | 11 | 99* | 2 | -2
O=[N+]([O-])c1ccc(O)c(NC(=S)Nc2ccccc2)c1 | -2 | -3 | -4 | 98* | 14 | 4
CCOC(=O)c1ccc(NC(=O)CCC(=O)NCc2ccco2)cc1 | -1 | 1 | -1 | 1 | -3 | -6
NC(=O)c1ccsc1NC(=O)COC(=O)c1cccnc1Cl | -2 | 0 | -3 | 94* | -3 | 5
Cc1ccc(OCC(=O)N/N=C\c2ccc(O)cc2)c([N+](=O)[O-])c1 | -4 | 2 | 6 | 87* | 2 | 1
CC(C)(C)c1cc(NCCCn2ccnc2)n2ncc(-c3ccc(Cl)cc3)c2n1 | -2 | -1 | 3 | -2 | -13 | 3
CCN(C(=O)Cn1nnc(-c2ccncc2)n1)c1ccccc1 | -4 | nt | nt | nt | nt | 0
Cc1cc(NC(=O)C2CCCN(S(=O)(=O)c3cnc[nH]3)C2)ccc1Br (centres undefined) | 7 | -3 | -3 | 93* | 2 | 1
CCOC(=O)/C=C/C(=O)OCC(=O)Nc1cccc(Br)c1 | 3 | -4 | 11 | 91* | 8 | -1
Cc1ccc(C)c(SCC(=O)Nc2oc(C)c3c(C)n[nH]c(=O)c23)c1 | 22* | 2 | 9 | 4 | 5 | -2
Cc1ccc(OCc2nnc(SC(C)C(=O)O)n2Cc2ccccc2)cc1 (centres undefined) | -1 | 11* | 3 | -5 | -1 | 12
O=C(NNC(=S)Nc1ccc(Br)cc1)c1ccccc1 | -5 | 1 | -1 | 97* | -12 | 8
Cc1cc([N+](=O)[O-])cc(/C=N/n2c(C)nc3ccccc3c2=O)c1O | -4 | -2 | -2 | 2 | 10 | 2
c1ccc(CNc2ncnc3sc4c(c23)CCCC4)nc1 | -4 | -3 | 0 | 96* | -13 | -2
COc1ccc(CCC(=O)N2CCCC(Nc3ccc(C)c(C)c3)C2)cc1OC (centres undefined) | -3 | -1 | -7 | 99* | -4 | -7
N=c1c2c3c(sc2ncn1Cc1ccco1)CCCCC3 | -2 | -1 | 2 | 92* | 4 | 1
COC(=O)[C@]12C[C@H](CC(=O)NCC34CC5CC(CC(C5)C3)C4)C(=O)N(Cc3cccc4ccccc34)C1=C[C@H](C1CCCC1)O[C@@H]2C | 0 | nt | nt | nt | nt | 7
CN1/C(=C\C(=O)c2cccs2)C(C)(C)c2ccccc21 | 0 | 1 | -5 | nt | -2 | 1
COc1cccc(CNC(=O)[C@@H]2CCCN2C(=O)[C@H]2CCCCN2C(=O)c2c(F)cccc2F)c1 | 0 | nt | -1 | nt | nt | -1
O=C(Nc1c(F)cc(F)cc1Br)c1cc(-c2ccc(O)cc2)on1 | 1 | -1 | -7 | 99* | 4 | 3
C=CCNC(=O)/C(C#N)=C/c1c(C)nn(-c2ccccc2)c1Cl | -2 | 3 | 13 | 96* | nt | -2
O=S1(=O)CC(N2CC=CC2)CN1Cc1ccccc1 (centres undefined) | 5 | nt | 2 | nt | nt | 1
Cc1ccc(NC2c3ncccc3C(=O)N2C2CCCCC2)cc1C (centres undefined) | 2 | -2 | 2 | 92* | 9 | -1
SMILES | PRMT1 FP inh | LANA-H2B inh | ABHD5 PLIN5 PPI | ALR inh | Rtt109 HAT inh | rCAG RNA binder
COC(=O)C1(F)C(=O)NC(=O)NC1OC (centres undefined) | 0 | nt | nt | nt | nt | 2
CCN1CCCc2cc(CN(CCN3CCOCC3)C(=S)Nc3ccc(C)cc3)ccc21 | -1 | -6 | -3 | 99* | 7 | -5
COc1ccc(OC)c(-c2cc(C(=O)Nc3ccccc3C(N)=O)c3ccccc3n2)c1 | 0 | 0 | 7 | -1 | nt | 5
CCOc1cccc2cc(-c3csc(NC(=O)CCC(=O)NCCCN4CCC(C)CC4)n3)c(=O)oc12 | nt | -3 | nt | 99* | nt | nt
CCc1ccc(C(=O)N/N=C/c2ccc(Cl)cc2Cl)nc1 | nt | 40* | nt | -3 | nt | nt
Cc1ccc(NC(=O)c2ccccc2)cc1C | -2 | -3 | -4 | -15 | -5 | -1
Cc1cc(C)n2nc(C(=O)N/N=C/c3ccc(Cl)cc3)nc2n1 | 0 | 4 | 5 | -5 | nt | -1
COc1cc(/C=C2/C(=O)NN(c3ccccc3)C2=O)cc(Br)c1O | 20 | 3 | 2 | 99* | -17 | 10
COc1cccc(NC(=O)CSCC(=O)Nc2ccccc2)c1 | 0 | 3 | 2 | nt | 2 | -3
COC(=O)c1cc2c(c3c4cc(C)ccc4n(S(=O)(=O)c4ccc(OC)cc4)c13)C(=O)N(Cc1ccc(C(F)(F)F)cc1)C2 | -1 | nt | nt | nt | nt | 12
Cc1ccc(NC2CCCN(C(=O)CCC3=NNC(=O)CC3)C2)cc1C (centres undefined) | 0 | 9 | 3 | 98* | 29 | -7
Cc1ccc(NC(=O)CSc2nnc(CNC(=O)c3c(F)cccc3Cl)o2)cc1 | 3 | 0 | -2 | 98* | -8 | 2
COCCN(C[C@@H]1[C@H](c2ccccc2)[C@H](CO)N1c1nc(C)c(C)s1)S(=O)(=O)c1ccccc1[N+](=O)[O-] | -2 | nt | nt | nt | nt | 8
COc1ccc2c(c1)CC/C(=C/c1ccco1)C2=O | 14 | 5 | 0 | 10 | 6 | 8
CC1CCN(c2ccc(C(F)(F)F)cc2N)CC1 | 0 | 0 | 1 | 98* | 9 | -2
COCCNC(=O)c1onc(CSc2ccc(C(C)C)cc2)c1C(=O)O | 1 | 2 | 4 | 89* | 3 | 25
COC(=O)[C@]1(CNC(=O)C(F)(F)F)CC(=O)N(C)[C@@H]1c1ccccc1 | 2 | nt | nt | nt | nt | 1
CN1CC(=O)N2[C@@H](C[C@]3(c4c[nH]c5ccccc45)c4ccccc4N(S(=O)(=O)c4ccccc4)[C@H]23)C1=O | 1 | nt | nt | nt | nt | nt
COc1ccc(C2SCC(=O)N2Cc2ccccc2)cc1 (centres undefined) | 8 | 1 | 0 | 81* | 6 | 4
CC(C)(C)c1ccc(C(=O)NC(=S)NNC(=O)c2cccs2)cc1 | 2 | -10 | -11 | 98* | -3 | 11
Cc1ccc2nc(-c3ccc(O)cc3)c(Nc3ccc4c(c3)OCCO4)n2c1 | 2 | 3 | -1 | 12 | -5 | 10
O=C(NCc1ccco1)c1ccc2c(c1)N(Cc1ccccc1)CCS2 | 18 | 5 | 8 | 98* | -9 | 7
O=C(NCC1CCCCC1)c1csc([C@@H]2O[C@H](CO)[C@H](O)[C@H](O)[C@H]2O)n1 | -1 | nt | -4 | nt | nt | 2
CC(=O)Nc1ccc(CN2C(=O)C(C)(C)ON=C2c2ccc(C(F)(F)F)cc2)cc1 | -5 | nt | 3 | nt | nt | 1
Cc1[nH]c2ccccc2c1-c1csc(NC(=O)CSCC(=O)O)n1 | 2 | 5 | 0 | 100* | 3 | 16
CC1(C)Cc2nc3n[nH]c(N)c3cc2CO1 | -1 | 2 | 1 | 87* | -3 | 2
COc1ccc(NC(=O)NCCN2CCc3ccccc3C2)cc1 | -1 | 1 | 1 | -12 | -4 | -5

Screens: PubChem BioAssay, several laboratories
